Drawing on PubChem BioAssay, this text covers inhibition for 39 compounds.

The source made the active and inactive calls.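 The calls were made as follows: active = inhibition above the hit cutoff set in the earlier primary screen (cut at about 27% in these data); inactive = the rest.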

The target in this test is Protein phosphatase methylesterase 1 (Homo sapiens) (UniProt Q9Y570). The test is described as follows: human PME-1 methylesterase inhibition confirmation – biochemical, fluorescence polarization, FP-Rh probe, triplicate (AID 2171).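 Also: 0% = enzyme with DMSO and 100% = wells lacking PME-1.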 The following applies: recombinant PME-1, FP-Rh probe fluorescence polarization; at 5.9 µM; active compounds read high. On the technique in general: Fluorescence polarisation rises when a labelled molecule tumbles more slowly, as on binding a larger partner.
Chain of Protein phosphatase methylesterase 1 (Homo sapiens) (Q9Y570 whole entry, looked up): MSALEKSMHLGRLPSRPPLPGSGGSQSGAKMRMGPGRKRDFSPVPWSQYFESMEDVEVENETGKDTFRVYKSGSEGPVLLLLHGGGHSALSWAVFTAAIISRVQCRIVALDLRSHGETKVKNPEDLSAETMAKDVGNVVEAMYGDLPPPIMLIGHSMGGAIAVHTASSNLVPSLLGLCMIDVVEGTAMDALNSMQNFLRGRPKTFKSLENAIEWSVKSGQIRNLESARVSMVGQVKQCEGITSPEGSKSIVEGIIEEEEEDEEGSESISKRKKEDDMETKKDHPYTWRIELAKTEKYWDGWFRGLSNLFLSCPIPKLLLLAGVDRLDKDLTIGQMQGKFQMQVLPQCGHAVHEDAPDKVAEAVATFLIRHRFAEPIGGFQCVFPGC
By inhibition is commonly meant the change of the read-out against control, counted positive when it falls. Consider `O=c1[nH]c(C2CCCN(S(=O)(=O)c3ccccc3)C2)nc2c1nnn2Cc1ccccc1` (centres undefined), for which the inhibition was 22.6% (inactive).

On to `COc1ccc(NC(=O)Nc2nnc(N3CCCCC3C)s2)cc1OC` (centres undefined), for which the inhibition was 43.7% (active).

For the compound `Clc1ccc2[nH]c3c(c2c1)CCc1cn[nH]c1-3`, the inhibition is 21.1% (inactive).

Turning to `O=C(c1ccccc1F)N1CCN(Cc2nc3sc4c(c3c(=O)[nH]2)CCCC4)CC1`, the inhibition is 19.9% (inactive).

Turning to `O=C(NNc1c2ccccc2nc2ccccc12)c1cccc(O)c1`, the inhibition is 36% (active).

In the case of `CCCn1nc([N+](=O)[O-])c(C(C#N)c2nc3ccccc3o2)c(Cl)c1=O` (centres undefined), the inhibition was 36.5% (active).

For the compound `Cc1cccc(NC(=O)COC(=O)c2cccc3c2C(=O)c2ccccc2C3=O)c1C`, the inhibition is 37.5% (active).

On to `CCNc1cc(O)ccc1C`, for which the inhibition was 2.02% (inactive).

For the compound `N#CCC(=O)c1ccccc1Oc1ccc(Cl)cc1`, the inhibition was 13.4% (inactive).

Regarding `CC(=O)Nc1ccc(Nc2c3c4c(cccc4n(C)c2=O)C(=O)c2ccccc2-3)cc1`, the inhibition is 31.5% (active).

`C=CCc1cccc(/C=N/NC(=O)CNc2cccc3ccccc23)c1O`: the inhibition was 17.8% (inactive).

Regarding `Cc1ccc(Nc2c([N+](=O)[O-])ccc3c2=NC2(CCCCC2)N=3)cc1`, the inhibition is 44.3% (active).

In the case of `O=C1c2ccccc2-c2onc3ccc(NCc4ccco4)c1c23`, the inhibition was 84.5% (active).

`CN(C)c1ccc(NC(=O)Nc2cccc(Cl)c2)cc1`: the inhibition was 19.8% (inactive).

With `Cc1ccc2nc(-c3sc4nc(C)cc(C)c4c3N)[nH]c2c1`, the inhibition was 18.2% (inactive).

For the compound `COc1cc(C(=O)Nc2c(C(=O)O)[nH]c3ccc(Br)cc23)cc(OC)c1OC`, the inhibition is 23.4% (inactive).

`CC(=O)c1c(C)n(-c2ccc(N(C)C)cc2)c2ccc(OCC(N)=O)cc12`: the inhibition is 23.7% (inactive).

As to `COC(=O)N1C(=O)[C@](c2ccccc2)(C(C)C)N1C(=O)OC`, the inhibition is 23.3% (inactive).

In the case of `COc1cc(/C=N/NC(=O)c2cc3ccccc3[nH]2)ccc1O`, the inhibition is 16.1% (inactive).

Consider `COc1cc(/C=N\Nc2nc3ccccc3o2)cc(OC)c1OC`, for which the inhibition is 31.4% (active).

Regarding `Oc1ccccc1-c1nc2c3ccccc3c3ccccc3c2[nH]1`, the inhibition is 21.4% (inactive).

Turning to `O=C1c2cccc3c([N+](=O)[O-])ccc(c23)C(=O)N1c1ccc(Cl)cn1`, the inhibition is 34.9% (active).

For `Cc1ccc(N=Cc2nc(/C=C/c3cccc([N+](=O)[O-])c3)oc2O)cc1`, the inhibition is 30.2% (active).

For the compound `C=CCN=c1scc(-c2ccco2)n1/N=C/c1ccc(O)c(O)c1O`, the inhibition is -17.6% (inactive).

`O=c1[nH]c(C2CCN(S(=O)(=O)c3ccc(C(F)(F)F)cc3)CC2)nc2c1nnn2Cc1ccc(F)cc1`: the inhibition was 79.1% (active).

In the case of `CCn1c(CSc2n[nH]c(N)n2)nc2cc(C(=O)O)ccc21`, the inhibition is 33.5% (active).

`CC(C)NC(=S)N=Nc1c(O)[nH]c2ccc(C(C)C)cc12`: the inhibition is 34.8% (active).

On to `Cc1cc(N/N=C/c2ccc(O)cc2O)nc(-c2ccccc2O)n1`, for which the inhibition was 39.8% (active).

Take `Cc1ccc(NC(=O)COC(=O)c2cccc3c2C(=O)c2ccccc2C3=O)c(C)c1`: the inhibition is 91.2% (active).

Turning to `O=C(c1ccc2oc(CCCc3ccccc3)nc2c1)N1CCCC(CCCO)C1` (centres undefined), the inhibition is 23.5% (inactive).

For `CCn1c2ccccc2c2cc(NC(=O)c3ccccc3[N+](=O)[O-])ccc21`, the inhibition is 20.3% (inactive).

On to `CC(=O)NC(c1cccs1)c1cc([N+](=O)[O-])c2cccnc2c1O` (centres undefined), for which the inhibition was 12% (inactive).

Regarding `CCc1cccc(CC)c1NC(=O)COc1ccccc1C(=O)c1cc(C#N)c(=O)n(C2CCCCC2)c1`, the inhibition was 35.9% (active).

In the case of `O=C(O)c1cc(N/N=C/c2c(O)ccc3ccccc23)ccc1Cl`, the inhibition was 20.7% (inactive).

For the compound `CCOc1cccc(/C=N/NC(=S)Nc2cc(S(=O)(=O)N3CCOCC3)ccc2N2CCOCC2)c1O`, the inhibition was 25.1% (inactive).

`CCO[C@@H]1OC(C(=O)N2CCN(Cc3ccccc3)CC2)=C[C@H](c2cn(C(C)=O)c3ccccc23)[C@H]1CCCO`: the inhibition was 75.4% (active).

As to `Nc1c(Cl)cc(-c2[nH]c3cc(C(=O)NCCO)ccc3c(=O)c2O)cc1Cl`, the inhibition is -9.64% (inactive).

Turning to `COc1ccc2c(Cl)c(C(=O)N/N=C/c3c(C)[nH]c4ccccc34)sc2c1`, the inhibition is 18.5% (inactive).

Regarding `COc1ccc(-c2cc(-c3ccc(Cl)cc3)n[nH]2)c(O)c1`, the inhibition is 16.9% (inactive).
